# Assay results taken from PubChem BioAssay (NCATS).
# Results filed as inconclusive are left out. A call without a number means that no potency is given here. Calls of active or inactive are those of the source. Calls follow the shape of the dose curve; as a rule, active = well fitted cell-killing curve with a large enough effect; inconclusive = small, poorly fitted or top-dose-only effect, or effect the other way; inactive = flat fitted curve, though single readings scatter.
# Test system: Tov112D
# Assay: Primary qHTS to identify gynecologic anti-cancer compounds using libraries of approved drugs and bioactive compounds (AID 1345084); also: nearly all actives have a fitted effect of over 55% in size
# Settings: Gynecologic cancer cell panel viability, ATPlite luminescence, 48 h; series mostly up to 57.5 µM
# In short: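 ATP-based viability (ATPlite), 1,000 cells/well, 16 h pre-incubation, 48 h compound at 37 C, 5% CO2, 15 min RT before read.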
# Potency is read from the fitted curve at half-maximal effect.
row,SMILES,Potency
1,CCCCc1c(-c2ccc(OC)cc2)[nH]c2nccnc12,inactive
2,O=C(c1ccc(F)cc1)N1CCCC(c2nc(-c3ccc(F)cc3)no2)C1 (centres undefined),inactive
3,CC(=O)OC(C)(C)/C=C/C(=O)[C@](C)(O)[C@H]1C(O)C[C@@]2(C)[C@@H]3CC=C4[C@@H](C=C(O[C@@H]5O[C@H](CO)[C@@H](O)[C@H](O)[C@H]5O)C(=O)C4(C)C)[C@]3(C)C(=O)C[C@]12C (some centres undefined),inactive
4,CC(C)c1cc2c(N3CCN(C4=NCC(C)(C)S4)CC3)ncnc2s1,inactive
5,COC1CCN(c2cccc(-c3cc(NC(C)=O)nc(-n4nc(C)cc4C)n3)n2)CC1,inactive
6,O=C(NCCCCCCCCNC(=O)C(Cl)Cl)C(Cl)Cl,inactive
7,O=C(N[C@H]1CCC[C@H](CO)C1)C1CCN(c2nc3cc(Cl)c(-c4ccc(Cl)cc4)cc3o2)CC1,inactive
8,CCN1C(C)(C)CC(Oc2ccc(C(=O)Nc3ccc(NC(=O)Nc4cc(C(C)(C)C)on4)cc3)nc2)CC1(C)C,inactive
9,Cc1cc(C(=O)Nc2cc(Nc3ccc4c(/C=C/c5ccccn5)n[nH]c4c3)ccc2F)n(C)n1,inactive
10,CC(=O)NCc1cccc(OC[C@@H](O)CNCCc2ccc(NS(=O)(=O)c3ccccc3)cc2)c1,inactive
11,CCC(=C(c1ccc(OCCN2CCCC2)cc1)c1ccc(OCCN2CCCC2)cc1)c1ccccc1,inactive
12,CCCn1ncc(CN2CCCC(C(=O)c3cccc(OC(C)C)c3)C2)c1C (centres undefined),inactive
13,O=C(NS(=O)(=O)c1ccc(Br)s1)c1ccc(Cl)cc1Cl,inactive
14,N#Cc1cnc2c(Cl)cc(NCc3cn(CCN4CCCCCC4)nn3)cc2c1Nc1ccc(F)c(Cl)c1,inactive
15,NC(N)=N/N=C/c1ccccc1Cl,inactive
16,O=S(=O)(Cc1ccccc1)Nc1ccc(-c2ccc3c(cnn3-c3ccc(F)cc3)c2)c(C(F)(F)F)c1,inactive
17,COc1ccc(NC(=O)c2ccc(-c3ccc(C(=N)N)cc3C)cc2)cc1N1CCN(C)CC1,inactive
18,CCc1cccc(CC)c1-n1c(C=C(C)C)c(C(=O)N2CCNCC2)cc(-c2nc(-c3ccc(C(F)(F)F)cc3)cs2)c1=O,inactive
19,COc1ccc2c(c1)C(C(=O)N(Cc1ccc(N(C)C)cc1)c1ccc(C(C)C)cc1)CCC2 (centres undefined),inactive
20,Cc1cnc(-c2ccccc2C(C)C)nc1NCc1ccc(-n2ccnn2)cc1,inactive

row,SMILES,Potency
1,CC(C)(C)Sc1c(CC(C)(C)C(=O)O)n(Cc2ccc(Cl)cc2)c2ccc(OCc3ccc4ccccc4n3)cc12,inactive
2,COC1CC(O[C@H]2CC[C@]3(C)C4CC[C@@]5(C)C(=O)[C@]4(CC[C@@H]3C2)CC[C@@H]5C2=CC(=O)OC2)OC(C)C1OC1OC(COC2OC(CO)C(O)C(O)C2O)C(O)C(O)C1O (some centres undefined),1120 nM (active)
3,CC(=O)CC(=O)Nc1ccc(Cl)c(C(F)(F)F)c1,inactive
4,Fc1ccc(-c2cncc(CN3CCN(c4cccc5c4OCCO5)CC3)c2)cc1,inactive
5,COc1cc(O)cc(/C=C/c2cccc(O)c2)c1,inactive
6,CNCCC(c1cccs1)c1ccc(O)c2ccccc12 (centres undefined),inactive
7,CC1OC(=O)C[C@@H]2C(C(=O)O)=CO[C@@H](O[C@H]3O[C@H](CO)[C@@H](O)[C@H](O)[C@H]3O)[C@H]12 (some centres undefined),inactive
8,CCOc1cccc(NC(=O)c2ccc(N3CCCC3)c(C(F)(F)F)c2)c1,inactive
9,CCn1c2ccccc2c2cc(Nc3ccnc(NCCCN4CCOCC4)n3)ccc21,inactive
10,CN(C)CCn1cc(-c2ccc(F)cc2)c(-n2cccc2)n1,inactive
11,COc1cc(-c2cn(C3CCc4c(F)cccc4N(CC(F)(F)F)C3=O)nn2)ccc1-n1cnc(C)c1 (centres undefined),inactive
12,CN1CC2CN(c3ccc4oc5ccccc5c(=O)c4c3)CC2C1 (centres undefined),inactive
13,COCC(c1ccc(C(F)(F)F)cc1)N1CCN(C2(C)CCN(C(=O)c3c(C)ncnc3C)CC2)CC1C (centres undefined),inactive
14,C/C=C/C=C/C=C/C(=O)O[C@@H]1C=C2COC(=O)[C@]2(O)[C@@]2(C)CCCC(C)(C)[C@H]12,inactive
15,C/C(=C\CCC(C)C1=CCC2(C)OC3=C(CC12)C(=O)C(O)CC3)CO (centres undefined),inactive
16,Cc1ccc(S(=O)(=O)NCc2ccc(C(=O)NCCN(Cc3ccccc3)C(C)C)cc2)cc1,inactive
17,CC(C)c1noc(C2CCN(c3ncnc(Nc4ccc(S(C)(=O)=O)cc4F)c3[N+](=O)[O-])CC2)n1,inactive
18,CC(=O)N1CCN(CCOc2ccc(C3CCN(C4=Nn5c(nnc5C(F)(F)F)CC4)CC3)cc2)CC1,inactive
19,C=C1CCC2C(C)(C)CCCC2(C)C1CC/C(C)=C\CO (centres undefined),inactive
